In PubChem BioAssay AID1159580 (chemical genetic matrix, 2015):
Out of some 5,500 compounds screened, about 2,000 (36%) were called active. Roughly 18% stayed inconclusive and do not appear here. No stated cut-off is given here; in the data, active means normalized growth mostly below about 0.91 (no sharp cut-off); inconclusive means no clear call, values can overlap the other calls; inactive means mostly above about 0.92. The list shows a part of the results.

Experiment: chemical genetic growth profiling, strain panel (AID 1159580);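 further: tested at 20 µM; growth read once vehicle control cultures reached saturation at 30 °C; 1 = growth at the plate median or of vehicle wells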
Conditions: growth OD

Measured: normalized growth

NC(=O)c1ccc([N+](=O)[O-])cc1Cl
inactive: S. cerevisiae deletion strains, locus YKL009W, strain mrt4, stronger effect = lower value 0.977 | S. cerevisiae deletion strains, locus YKL068W, stronger effect = lower value 0.977 | S. cerevisiae deletion strains, locus YKL085W, strain MDH1 (second series), stronger effect = lower value 0.98 | S. cerevisiae deletion strains, locus YKL085W, strain MDH1, stronger effect = lower value 0.98 | S. cerevisiae deletion strains, locus YKL160W, strain elf1, stronger effect = lower value 1.03 | S. cerevisiae deletion strains, locus YKL190W, strain CNB1, stronger effect = lower value 0.968 | S. cerevisiae deletion strains, locus YKR001C, strain vps1, stronger effect = lower value 0.969 | S. cerevisiae deletion strains, locus YKR026C, strain gcn3, stronger effect = lower value 0.981 | S. cerevisiae deletion strains, locus YKR091W, strain srl3, stronger effect = lower value 0.977 | S. cerevisiae deletion strains, locus YLL001W, strain dnm1, stronger effect = lower value 1 | S. cerevisiae deletion strains, locus YLL026W, stronger effect = lower value 1.01 | S. cerevisiae deletion strains, locus YLL041C, strain sdh2, stronger effect = lower value 0.982 | S. cerevisiae deletion strains, locus YLR027C, strain aat2, stronger effect = lower value 1.01 | S. cerevisiae deletion strains, locus YLR039C, strain RIC1, stronger effect = lower value 0.927 | S. cerevisiae deletion strains, locus YLR058C, strain SHM2, stronger effect = lower value 0.963 | S. cerevisiae deletion strains, locus YLR102C, strain apc9, stronger effect = lower value 0.971 | S. cerevisiae deletion strains, locus YLR113W, strain HOG1, stronger effect = lower value 0.961 | S. cerevisiae deletion strains, locus YLR221C, strain rsa3, stronger effect = lower value 0.956 | S. cerevisiae deletion strains, locus YLR258W, strain gsy2, stronger effect = lower value 0.956 | S. cerevisiae deletion strains, locus YLR262C, strain YPT6 (second series), stronger effect = lower value 0.991 | S. cerevisiae deletion strains, locus YLR262C, strain YPT6, stronger effect = lower value 0.838 | S. cerevisiae deletion strains, locus YLR268W, strain sec22, stronger effect = lower value 0.961 | S. cerevisiae deletion strains, locus YLR320W, strain mms22, stronger effect = lower value 0.965 | S. cerevisiae deletion strains, locus YLR330W, strain CHS5, stronger effect = lower value 0.98 | S. cerevisiae deletion strains, locus YLR342W, strain FKS1 (second series), stronger effect = lower value 1 | S. cerevisiae deletion strains, locus YLR342W, strain FKS1, stronger effect = lower value 1 | S. cerevisiae deletion strains, locus YLR357W, strain rsc2, stronger effect = lower value 0.965 | S. cerevisiae deletion strains, locus YLR370C, strain arc18, stronger effect = lower value 0.972 | S. cerevisiae deletion strains, locus YLR371W, strain rom2, stronger effect = lower value 0.982 | S. cerevisiae deletion strains, locus YLR384C, strain iki3, stronger effect = lower value 0.992 | S. cerevisiae deletion strains, locus YLR418C, strain cdc73, stronger effect = lower value 0.949 | S. cerevisiae deletion strains, locus YML016C, strain PPZ1, stronger effect = lower value 0.98 | S. cerevisiae deletion strains, locus YML032C, strain rad52, stronger effect = lower value 0.999 | S. cerevisiae deletion strains, locus YML120C, strain ndi1, stronger effect = lower value 1 | S. cerevisiae deletion strains, locus YML124C, strain tub3, stronger effect = lower value 0.984 | S. cerevisiae deletion strains, locus YMR058W, strain fet3, stronger effect = lower value 0.977 | S. cerevisiae deletion strains, locus YMR078C, strain ctf18, stronger effect = lower value 0.977 | S. cerevisiae deletion strains, locus YMR125W, strain sto1, stronger effect = lower value 0.973 | S. cerevisiae deletion strains, locus YMR129W, stronger effect = lower value 0.975 | S. cerevisiae deletion strains, locus YMR205C, strain PFK2, stronger effect = lower value 1.01 | S. cerevisiae deletion strains, locus YMR223W, strain ubp8, stronger effect = lower value 0.988 | S. cerevisiae deletion strains, locus YMR231W, strain pep5, stronger effect = lower value 0.98 | S. cerevisiae deletion strains, locus YMR263W, strain SAP30, stronger effect = lower value 0.968 | S. cerevisiae deletion strains, locus YMR307W, strain GAS1, stronger effect = lower value 0.891 | S. cerevisiae deletion strains, locus YNL067W, strain RPL9B, stronger effect = lower value 0.969 | S. cerevisiae deletion strains, locus YNL071W, strain lat1, stronger effect = lower value 0.974 | S. cerevisiae deletion strains, locus YNL128W, strain TEP1, stronger effect = lower value 0.972 | S. cerevisiae deletion strains, locus YNL153C, strain GIM3, stronger effect = lower value 0.964 | S. cerevisiae deletion strains, locus YNL183C, strain NPR1, stronger effect = lower value 0.895 | S. cerevisiae deletion strains, locus YNL209W, strain ssb2, stronger effect = lower value 0.964 | S. cerevisiae deletion strains, locus YNL233W, strain BNI4, stronger effect = lower value 0.982 | S. cerevisiae deletion strains, locus YNL248C, strain rpa49, stronger effect = lower value 0.931 | S. cerevisiae deletion strains, locus YNL250W, strain rad50, stronger effect = lower value 0.971 | S. cerevisiae deletion strains, locus YNL271C, strain bni1, stronger effect = lower value 0.981 | S. cerevisiae deletion strains, locus YNL298W, strain CLA4, stronger effect = lower value 0.98 | S. cerevisiae deletion strains, locus YNL307C, strain MCK1, stronger effect = lower value 0.989 | S. cerevisiae deletion strains, locus YNL322C, strain KRE1 (second series), stronger effect = lower value 0.983 | S. cerevisiae deletion strains, locus YNL322C, strain KRE1, stronger effect = lower value 0.981 | S. cerevisiae deletion strains, locus YNR049C, strain mso1, stronger effect = lower value 0.97 | S. cerevisiae deletion strains, locus YNR052C, strain pop2, stronger effect = lower value 0.978 | S. cerevisiae deletion strains, locus YOL006C, strain TOP1, stronger effect = lower value 0.886 | S. cerevisiae deletion strains, locus YOL012C, strain htz1 0.79 | S. cerevisiae deletion strains, locus YOL147C, strain pex11, stronger effect = lower value 0.98 | S. cerevisiae deletion strains, locus YOR001W, strain rrp6, stronger effect = lower value 1 | S. cerevisiae deletion strains, locus YOR061W, strain CKA2, stronger effect = lower value 0.951 | S. cerevisiae deletion strains, locus YOR069W, strain VPS5, stronger effect = lower value 0.993 | S. cerevisiae deletion strains, locus YOR070C, strain gyp1, stronger effect = lower value 0.972 | S. cerevisiae deletion strains, locus YOR080W, strain dia2, stronger effect = lower value 0.999 | S. cerevisiae deletion strains, locus YOR083W, strain WHI5, stronger effect = lower value 0.989 | S. cerevisiae deletion strains, locus YOR106W, strain vam3, stronger effect = lower value 0.987 | S. cerevisiae deletion strains, locus YOR136W, strain idh2, stronger effect = lower value 0.99 | S. cerevisiae deletion strains, locus YOR144C, strain elg1, stronger effect = lower value 0.991 | S. cerevisiae deletion strains, locus YOR184W, strain ser1, stronger effect = lower value 0.982 | S. cerevisiae deletion strains, locus YOR231W, strain MKK1, stronger effect = lower value 0.956 | S. cerevisiae deletion strains, locus YOR265W, strain rbl2, stronger effect = lower value 0.985 | S. cerevisiae deletion strains, locus YOR270C, strain vph1, stronger effect = lower value 0.929 | S. cerevisiae deletion strains, locus YOR290C, strain snf2, stronger effect = lower value 0.915 | S. cerevisiae deletion strains, locus YOR316C, strain cot1, stronger effect = lower value 0.962 | S. cerevisiae deletion strains, locus YPL051W, strain arl3, stronger effect = lower value 0.988 | S. cerevisiae deletion strains, locus YPL055C, strain LGE1, stronger effect = lower value 0.941 | S. cerevisiae deletion strains, locus YPL078C, strain atp4, stronger effect = lower value 1.02 | S. cerevisiae deletion strains, locus YPL106C, strain sse1, stronger effect = lower value 0.957 | S. cerevisiae deletion strains, locus YPL240C, strain hsp82, stronger effect = lower value 0.986 | S. cerevisiae deletion strains, locus YPL241C, strain CIN2, stronger effect = lower value 1.01 | S. cerevisiae deletion strains, locus YPL256C, strain CLN2, stronger effect = lower value 0.941 | S. cerevisiae deletion strains, locus YPR119W, strain clb2, stronger effect = lower value 0.986 | S. cerevisiae deletion strains, locus YPR141C, strain kar3, stronger effect = lower value 0.955 | S. cerevisiae deletion strains, locus YPR163C, strain tif3, stronger effect = lower value 0.989 | S. cerevisiae deletion strains, locus YPR167C, strain met16, stronger effect = lower value 0.962 | S. cerevisiae deletion strains, strain wtn01, stronger effect = lower value 0.969 | S. cerevisiae strains, strain wild type, stronger effect = lower value 0.981
